# Shown are actives, neighbours in structure and some others; about 3.5% of the full set was active somewhere.
# GPR151 activ: activators of human GPR151, primary screen, cell-based, PathHunter beta-arrestin, luminescence. G-protein coupled receptor 151 (Homo sapiens), Q8TDV0. PathHunter beta-arrestin GPR151 cells. activation, % at 11.2 µM. actives 1% (n = 650,000). AID 1508602, 2020; in the data active means activation above about 4.9%;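 further: 0% = median of compound wells and 100% = cells with positive control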
# Target sequence (Q8TDV0 whole entry, looked up): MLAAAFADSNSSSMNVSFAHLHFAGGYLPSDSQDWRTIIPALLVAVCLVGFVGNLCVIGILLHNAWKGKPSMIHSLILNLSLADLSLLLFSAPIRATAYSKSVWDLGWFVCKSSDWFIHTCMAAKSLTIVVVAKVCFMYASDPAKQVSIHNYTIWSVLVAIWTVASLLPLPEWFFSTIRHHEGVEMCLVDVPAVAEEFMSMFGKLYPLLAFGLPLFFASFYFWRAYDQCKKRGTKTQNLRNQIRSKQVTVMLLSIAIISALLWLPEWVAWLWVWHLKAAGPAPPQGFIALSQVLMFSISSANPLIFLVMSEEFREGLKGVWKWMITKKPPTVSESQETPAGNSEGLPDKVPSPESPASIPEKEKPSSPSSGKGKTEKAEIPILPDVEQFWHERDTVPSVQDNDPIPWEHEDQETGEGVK
# MITF inh: MITF inhibitors, primary screen, biochemical, AlphaScreen, human. Microphthalmia-associated transcription factor (Homo sapiens), O75030. AlphaScreen MITF homodimerization, bead proximity signal. inhibition, % at 2.6 µM. actives 0.91% (n = 650,000); in the data active means inhibition above about 50%;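 further: 0% = vehicle wells with protein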
# FBW7 act: FBW7 E3 ligase activators, primary screen, biochemical, AlphaScreen, human; AlphaScreen FBW7–phospho-cyclin E peptide binding, activator screen; normalized activity (activation), % at 26.1 µM; actives 0.13% (n = 650,000); AID 1259310, 2017; in the data active means normalized activity above about 1.9%;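 further: purified mutant Fbw7 with reduced substrate affinity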
# TEAD-YAP block: TEAD-YAP interaction inhibition, primary screen, TEAD-YAP interaction inhibitor project, luminescence, HEK-TIYL cells; inhibition, % at 9.12 µM; actives 1.4% (n = 640,000); TEAD-Gal4/YAP UAS-luciferase luminescence; in the data active means inhibition above about 32%;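 further: 0% = median of test compound wells and 100% = reference inhibitor wells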
# The depositor's hits bear a star.
SMILES,GPR151 activ,MITF inh,FBW7 act,TEAD-YAP block
CCOC(=O)C1=C(C)NC2=C(C(=O)C(C(=O)OC)C(C)C2)C1c1cccc(OCC)c1 (stereo unspecified),1,-3,0,-1
O=C(O)C/C(=C\c1ccc2c(c1)OCCO2)c1nc2ccccc2s1,2,-6,0,0
O=C1c2cccc3cccc(c23)C(=O)N1CCNCCO,0,-11,0,64*
Cc1cc(NC(=O)CSc2nc3ccccc3c(=O)n2CCCC(=O)N2CCCC2)n[nH]1,-1,5,0,54*
COc1cc(C(=O)Nc2ccc(O)cc2C)cc(OC)c1OC,-1,12,0,-1
CCOc1ccc(OCCCNCCO)cc1,-2,18,0,13
Nc1nc(Nc2ccc(Oc3ccccc3)cc2)cc(-c2ccccc2)n1,4,8,0,44*
CC1CCN(CNC(=O)c2cccnc2)CC1,1,-4,0,-2
COc1ccc(C(=O)OCc2cc(C(C)=O)ccc2OC)cc1,-1,6,0,-6
Cn1nccc1C(=O)Oc1cccc(/C=N/NC(=O)c2ccccc2O)c1,-3,6,0,42*
COc1ccccc1NCC(O)Cn1ccc2ccccc21 (stereo unspecified),-1,69*,-1,-4
Cc1cc(N(C)C)nc(N2CCC(C(=O)NCc3cccs3)CC2)n1,-1,-2,0,3
CN(C)c1ccc(C(=O)Nc2ccccc2F)cc1,-9,-4,0,74*
COc1ccc(C(=O)/C(=C\c2ccc(OC)c(OC)c2)c2nc3ccccc3o2)cc1,2,7,0,43*
COC(=O)/C=C1\S/C(=N\N=C\c2ccc(Cl)cc2)NC1=O,-1,12,0,6
COc1cccc(-c2cnn3c(N4CCC[C@H]4CO)ccnc23)c1,-1,3,0,59*
CCN1CCC(Oc2ccc(-c3ccc(C#N)cc3)cc2)CC1,4,3,0,-15
Cc1cc(/C=C2\C(=O)NC(=O)N(Cc3ccco3)C2=O)c(C)n1C1CC1,-2,62*,-1,-4
Cc1ccc(S(=O)(=O)N2CCCCC2CCNC(=O)C(=O)NCCc2ccco2)cc1 (stereo unspecified),0,5,0,47*
Cc1nn2c(=O)/c(=C\c3ccccn3)sc2nc1=O,1,70*,0,-2
O=C(CCC(=O)Nc1ccc2c(c1)OCCO2)Nc1ccc2c(c1)OCCO2,-2,16,0,1
NC(=O)c1c(NC(=O)CSc2nc(-c3ccccc3)cn2N)sc2c1CCC2,1,-2,0,36*
CCC(=O)Nc1sc2c(c1C(N)=O)CCC2,-1,-9,0,7
CC1=C(C(=O)OCc2ccccc2)C(c2cccc([N+](=O)[O-])c2)C2=C(CC(c3ccccc3)CC2=O)N1 (stereo unspecified),0,-4,0,56*
CC(=O)Nc1ccc(NC(C)=O)c2c1C(=O)c1c(NC(C)=O)ccc(NC(C)=O)c1C2=O,2,82*,0,1
SMILES,GPR151 activ,MITF inh,FBW7 act,TEAD-YAP block
Cc1cccc(-n2ncc3c(NC(C)(C)C)ncnc32)c1,1,-3,0,82*
CC(=O)c1ccc(F)c(-c2cc(C)cc3c2OC(CNC(=O)C2CCC(=O)N2)C3)c1 (stereo unspecified),1,7,0,0
COC(=O)c1ccc(N/C=C/C(=O)c2cccs2)cc1,-5,-8,0,53*
COCc1cc(CN2CCCC2)c(O)c2ncccc12,1,100*,-1,81*
OCCNc1nc(Nc2ccncn2)nc2c1ncn2-c1ccccc1,0,9,0,3
O=C1C=CC(=NS(=O)(=O)c2ccc(C(=O)O)cc2)C=C1,0,56*,0,7
CCOc1ccc(OCC)c(NC(=O)CN2Cc3ccccc3C2=O)c1,-1,-1,0,-1
Clc1cccc(OCCN2CCNCC2)c1,-2,49,1,3
O=C(/C=C/Nc1ccccc1F)c1ccccc1,-5,12,0,61*
O=C(N/N=C/c1ccccc1Cl)c1cncc(Br)c1,-2,-3,0,-4
Cc1cc(C)n(-c2nc3c(c(=O)n(Cc4ccccc4F)c(=O)n3C)n2C(C)C)n1,1,2,0,3
CCC(=O)c1ccc(OCc2c(C)noc2C)cc1,0,-3,0,1
O=C1C(c2ccc(Cl)cc2)N(C2CCCCC2)C(=O)CN1C1CCCCCC1 (stereo unspecified),0,-12,0,1
CCOC(=O)c1c(NC(=O)c2c(C)c(-c3ccc(Cl)cc3)nc3ccccc23)sc2c1CCC2,2,25,0,8
O=C(Cc1ccc(Cl)cc1)NCc1cccs1,2,13,9.5*,6
O=[N+]([O-])c1ccccc1S(=O)(=O)N1CCN(Cc2cccc(Br)c2)CC1,2,21,0,-4
CCOc1ccc(Nc2nc(N3CCN(C)CC3)c3ccccc3n2)cc1,0,19,0,-2
c1ccc(OCCNc2ncnc3nc(N4CCN(c5ccccn5)CC4)[nH]c23)cc1,3,12,0,1
C[n+]1ccccc1/C=C1\Sc2ccccc2N1CCCS(=O)(=O)O,-2,24,2.5*,-2
COc1cccc(C2CC(c3ccc(C)c(C)c3)Nc3ncnn32)c1OC (stereo unspecified),1,6,0,-11
Cc1nc2ncnn2c(NCc2ccc(F)cc2)c1C,5,17,1,45*
COc1ccc(CNc2nc3ccc(-c4ccncc4)cc3s2)cc1,0,30,60*,-40
COc1ccc(Cl)cc1NC(=O)c1cccc2c1SCCC2=O,-2,3,0,6
CC(=O)Nc1ccc(NC(=O)c2cc([N+](=O)[O-])ccc2Cl)cc1,-1,17,0,14
CCN(CC)C(=O)c1c(COc2ccc(C)cc2)n(Cc2ccccn2)c(C)cc1=O,1,4,0,3
SMILES,GPR151 activ,MITF inh,FBW7 act,TEAD-YAP block
CC1CN(Cc2ccc(Cl)cc2)CC(C)O1 (stereo unspecified),1,37,0,0
CC(Nc1ncnc2ccccc12)c1ccccc1 (stereo unspecified),1,2,0,56*
Cc1ccc(/C=C/C(=O)Nc2nccs2)cc1,-7,18,0,69*
C[C@@H]1C[C@@H]2O[C@H]2C=CC=CC(=O)Cc2c(Cl)c(O)cc(O)c2C(=O)O1,-1,-10,0,52*
O=C(C1CC1)N1CCc2cc(Br)cc(S(=O)(=O)Nc3ccccc3F)c21,-1,-7,0,45*
O=C(N/N=C/c1ccc(O)c(O)c1O)c1ccccn1,-3,108*,-1,-42
COc1cccc2c(SCC(=O)Nc3ccc4c(c3)OCO4)nccc12,-1,0,1,48*

# Screening results from PubChem.
